Results filed as inconclusive are left out. Calls of active or inactive are those of the source. Calls follow the shape of the dose curve; as a rule, active = well fitted curve in the direction sought with a large enough effect in the repeat runs; inconclusive = weak or mixed curves; inactive = no such curve, though single readings can be large; an effect the other way counts as inactive or inconclusive.
Key:
[1] = A CellTox Green Cytotoxicity Assay to monitor cytotoxicity in HepG2 cells - 0 hour (AID 1224882); also: nearly all actives have a fitted effect of over 35% in size
Summary of the method: (§1)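 Continuous culture of HepG2 cells with a membrane-impermeant DNA dye; rising fluorescence marks dead cells. Compound exposure lasted up to 40 h at 37 C, with reads every 8 h from 0 h.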

[2] = A CellTox Green Cytotoxicity Assay to monitor cytotoxicity in HepG2 cells - 32 hour (AID 1224883); also: nearly all actives have a fitted effect of over 50% in size; also: potency is read from the fitted curve at half-maximal effect
Summary of the method: as §1

[3] = A CellTox Green Cytotoxicity Assay to monitor cytotoxicity in HEK293 cells - 8 hour (AID 1224884); also: nearly all actives have a fitted effect of over 35% in size
Summary of the method: (§2)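 Each value comes from one timepoint of a single continuous run in which HEK293 cells with CellTox Green were exposed to compound for up to 40 h at 37 C, dye fluorescence rising with cell death.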

[4] = qHTS RealTime-Glo MT Cell Viability Assay in HepG2 cells - 16 hour (AID 1224885); also: nearly all actives have a fitted effect of over 50% in size; also: potency is read from the fitted curve at half-maximal effect
Summary of the method: (§3)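 Luminescence read-out: viable HepG2 cells reduce a prosubstrate to a NanoLuc substrate, giving a signal proportional to live cell number. Reads taken at 0, 8, 16, 24, 32 and 40 h of compound exposure at 37 C.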

[5] = qHTS RealTime-Glo MT Cell Viability Assay in HEK293 cells - 24 hour (AID 1224886); also: nearly all actives have a fitted effect of over 50% in size; also: potency is read from the fitted curve at half-maximal effect; as to activity change, negative = cytotoxicity: top concentration of the series differs between compounds
Summary of the method: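 Nonlytic real-time viability readout: viable cells convert prosubstrate to NanoLuc substrate, giving luminescence proportional to live cell number. HEK293, 600 cells/well, compound added after 5 h, continuous culture at 37 C.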

[6] = qHTS RealTime-Glo MT Cell Viability Assay in HEK293 cells - 8 hour (AID 1224887); also: nearly all actives have a fitted effect of over 50% in size; also: potency is read from the fitted curve at half-maximal effect; as to activity change, negative = cytotoxicity: top concentration of the series differs between compounds
Summary of the method: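 qHTS format; HEK293 cells with NanoLuc/prosubstrate reagent, 37 C/5% CO2 for 5 h pre-dosing; compounds 23 nL in DMSO; luminescence at each time point reflects viable cells.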

[7] = A CellTox Green Cytotoxicity Assay to monitor cytotoxicity in HEK293 cells - 16 hour (AID 1224888); also: nearly all actives have a fitted effect of over 35% in size; also: potency is read from the fitted curve at half-maximal effect
Summary of the method: as §2

[8] = qHTS RealTime-Glo MT Cell Viability Assay in HepG2 cells - 0 hour (AID 1224889); also: nearly all actives have a fitted effect of over 50% in size
Summary of the method: as §3

[9] = A CellTox Green Cytotoxicity Assay to monitor cytotoxicity in HepG2 cells - 8 hour (AID 1224890); also: nearly all actives have a fitted effect of over 45% in size; also: potency is read from the fitted curve at half-maximal effect
Summary of the method: as §1

[10] = qHTS assay to identify small molecule antagonists of the estrogen receptor alpha (ER-alpha) signaling pathway using the BG1 cell line in the presence of 0.1 nM 17-beta-estradiol - cell viability counter screen (AID 1259241); also: nearly all actives have a fitted effect of over 40% in size
Summary of the method: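 The cell line endogenously expresses full-length ER-alpha and carries four EREs driving luciferase. Cells are cultured 5 days hormone-free, treated 22 hr with compounds and 0.1 nM estradiol, then viability is read by fluorescence.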
% is scaled to controls: 0 for no effect and ±100 for the full control effect.

CO[Si](CCC1CCC2OC2C1)(OC)OC (stereo not given)
inactive: Potency [1] | Potency [2] | Potency [3] | Potency [4] | Potency [5] | Potency [6] | Potency [7] | Potency [8] | Potency [9] | Potency [10]

O=CC1CC1
inactive: Potency [1] | Potency [2] | Potency [3] | Potency [4] | Potency [5] | Potency [6] | Potency [7] | Potency [8] | Potency [9] | Potency [10]

CCc1cccc(CC)c1N(COC)C(=O)CS(=O)(=O)O
inactive: Potency [1] | Potency [2] | Potency [3] | Potency [4] | Potency [5] | Potency [6] | Potency [7] | Potency [8] | Potency [9] | Potency [10]

CCC(=O)OCCc1ccccc1
inactive: Potency [1] | Potency [2] | Potency [3] | Potency [4] | Potency [5] | Potency [6] | Potency [7] | Potency [8] | Potency [9] | Potency [10]

O=S(=O)(O)c1cc(S(=O)(=O)O)c2ccc3c(S(=O)(=O)O)cc(S(=O)(=O)O)c4ccc1c2c43
inactive: cytotoxicity [1] -2.2% [at 15.8 µM] | cytotoxicity increase [2] -9.89% [at 15.8 µM] | cytotoxicity increase [3] -7.26% [at 15.8 µM] | activity change, negative = cytotoxic [4] 2.01% [at 15.8 µM] | activity change, negative = cytotoxicity [5] 1.56% [at 15.8 µM] | activity change, negative = cytotoxicity [6] -2.93% [at 15.8 µM] | activity change [7] -3.56% [at 15.8 µM, active compounds read high] | activity change, negative = cytotoxicity [8] 4.18% [at 15.8 µM] | cytotoxicity increase [9] 7.21% [at 15.8 µM] | activity change, negative = cytotoxicity [10] -2.07% [at 19 µM]

CN1CN(C)CN(C)C1
inactive: Potency [1] | Potency [2] | Potency [3] | Potency [4] | Potency [5] | Potency [6] | Potency [7] | Potency [8] | Potency [9] | Potency [10]

COc1ccc(C#N)cc1
inactive: Potency [1] | Potency [2] | Potency [3] | Potency [4] | Potency [5] | Potency [6] | Potency [7] | Potency [8] | Potency [9] | Potency [10]

CC[N+](CC)(CC)Cc1ccccc1
inactive: Potency [1] | Potency [2] | Potency [3] | Potency [4] | Potency [5] | Potency [6] | Potency [7] | Potency [8] | Potency [9] | Potency [10]

CCOC(=O)COc1ccc(C)cc1
inactive: Potency [1] | Potency [2] | Potency [3] | Potency [4] | Potency [5] | Potency [6] | Potency [7] | Potency [8] | Potency [9] | Potency [10]

O=C(O)Cc1ccc(OCCNC[C@H](O)c2ccccc2)cc1
inactive: Potency [1] | Potency [2] | Potency [3] | Potency [4] | Potency [5] | Potency [6] | Potency [7] | Potency [8] | Potency [9] | Potency [10]

COC(=O)CC(C)CCC=C(C)C (stereo not given)
inactive: Potency [1] | Potency [2] | Potency [3] | Potency [4] | Potency [5] | Potency [6] | Potency [7] | Potency [8] | Potency [9] | Potency [10]

C=C(C)CCCC
inactive: Potency [1] | Potency [2] | Potency [3] | Potency [4] | Potency [5] | Potency [6] | Potency [7] | Potency [8] | Potency [9] | Potency [10]

Cc1cc(=O)[nH]c(=O)[nH]1
inactive: Potency [1] | Potency [2] | Potency [3] | Potency [4] | Potency [5] | Potency [6] | Potency [7] | Potency [8] | Potency [9] | Potency [10]

COC(=O)NCCC[Si](OC)(OC)OC
inactive: Potency [1] | Potency [2] | Potency [3] | Potency [4] | Potency [5] | Potency [6] | Potency [7] | Potency [8] | Potency [9] | Potency [10]

Brc1ccccn1
inactive: Potency [1] | Potency [2] | Potency [3] | Potency [4] | Potency [5] | Potency [6] | Potency [7] | Potency [8] | Potency [9] | Potency [10]

CN(C)CCN1CCOCC1
inactive: Potency [1] | Potency [2] | Potency [3] | Potency [4] | Potency [5] | Potency [6] | Potency [7] | Potency [8] | Potency [9] | Potency [10]

Oc1c(Br)cc(Br)c2cccnc12
inactive: Potency [1] | Potency [2] | Potency [3] | Potency [4] | Potency [5] | Potency [6] | Potency [7] | Potency [8] | Potency [9] | Potency [10]

CC(NCCC(c1ccccc1)c1ccccc1)c1ccccc1 (stereo not given)
active: Potency [2] 15.1 µM | Potency [4] 21.3 µM | Potency [5] 19 µM | Potency [6] 21.3 µM | Potency [7] 21.3 µM | Potency [9] 23.9 µM
inactive: Potency [1] | Potency [3] | Potency [8] | Potency [10]

Source: PubChem BioAssay (Tox21)
